In PubChem BioAssay AID1210 (NMMLSC, 2008):
Values without a mark were called inactive. The source made the active and inactive calls.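 How the source made its calls: active means blocks over 70% of labeled estradiol binding at 10 µM, or over a set limit at 100 nM; inactive means the rest.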

Biological target: Estrogen receptor beta (Homo sapiens) (UniProt Q92731)
Assay: displacement of fluorescent estrogen from ERbeta – cell-based, Cos7 ERbeta-GFP, flow cytometry, primary screen (AID 1210);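 further: 0% = DMSO vehicle wells and 100% = complete loss of labeled estradiol signal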
Details: fluorescent estrogen binding, at 10 µM, stronger effect = higher value

Chain of Estrogen receptor beta (Homo sapiens) (Q92731 whole entry, looked up): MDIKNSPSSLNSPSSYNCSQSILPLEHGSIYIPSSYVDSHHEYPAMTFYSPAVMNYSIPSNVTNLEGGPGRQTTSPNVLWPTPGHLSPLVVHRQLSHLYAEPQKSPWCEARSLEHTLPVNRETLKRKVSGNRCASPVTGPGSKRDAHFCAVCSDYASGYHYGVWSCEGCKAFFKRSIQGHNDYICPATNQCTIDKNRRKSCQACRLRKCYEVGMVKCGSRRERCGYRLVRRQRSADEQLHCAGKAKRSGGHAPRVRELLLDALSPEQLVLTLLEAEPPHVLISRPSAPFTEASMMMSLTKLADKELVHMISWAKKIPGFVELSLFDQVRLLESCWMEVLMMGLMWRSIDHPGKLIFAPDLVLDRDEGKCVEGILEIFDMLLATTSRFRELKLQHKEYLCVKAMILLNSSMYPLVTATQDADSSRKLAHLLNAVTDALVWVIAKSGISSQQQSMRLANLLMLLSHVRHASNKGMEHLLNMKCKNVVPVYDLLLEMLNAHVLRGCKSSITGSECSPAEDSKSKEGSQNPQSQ

First: CCCNC(=O)c1ccc2c(c1)C1C3CCC(C3)C1C(c1ccccc1)N2 (centres undefined)
Second: COc1ccccc1C1Nc2c(C(=O)O)cccc2C2C3CCC(C3)C12 (centres undefined)
The inhibition of the first is higher: 54% for the first, 21% for the second.

Compared with `Cc1ccc(-n2nnnc2SCC(=O)Nc2cccc(NC(=O)c3ccco3)c2)cc1C`, `COc1ccccc1C(=O)Nc1nc(-c2cccs2)c(NC(C)=O)s1` is lower in inhibition: 56% for the first, 40% for the second.

First: O=c1oc2c(CN3CCCC3)c(O)ccc2c2c1CCC2
Second: CC1CCCC(C)N1Cc1c(O)ccc2c3c(c(=O)oc12)CCC3 (centres undefined)
The inhibition of the first is higher: 22% for the first, 21% for the second.

Going from `CCc1cc2c3c(c(=O)oc2cc1OCC(=O)O)CCCC3` to `O=C(O)COc1cc2oc(=O)c3c(c2cc1Cl)CCCC3`, the inhibition falls from 20% to 11%.

Going from `CCOc1cc2c(c([N+](=O)[O-])c1)NC(c1ccccc1)C1CC=CC21` (centres undefined) to `COc1cc2c(c([N+](=O)[O-])c1)NC(c1ccc(Br)cc1)C1CC=CC21` (centres undefined), the inhibition falls from 17% to 8%.

Going from `CCOc1cc2c(cc1OCC)C(C1CCCCC1)NCC2` (centres undefined) to `CCCCOc1cc(OCCCC)c2c3c(c(=O)oc2c1)CCCC3`, the inhibition rises from 12% to 27%.

First: Oc1ccc2c(c1)c1c3n2CCNC3CCC1 (centres undefined)
Second: COc1ccc2[nH]c3c(c2c1)CCNC3C1CC=C(C)CC1 (centres undefined)
The inhibition of the first is higher: 25% for the first, 22% for the second.

Compared with `COc1ccc(Cn2c(=O)[nH]c3cc(C(=O)NCc4ccc5c(c4)OCO5)ccc3c2=O)cc1`, `COc1ccc(NS(=O)(=O)c2ccc3c(c2)[C@H]2C=CC[C@H]2[C@@H](c2cccc(OC)c2OC)N3)cc1` is lower in inhibition: 35% for the first, 1% for the second.

First: CCOC(=O)Cc1csc(NC(=O)Cc2cccs2)n1
Second: CCCCOC(=O)c1c(C)oc2ccc(NS(=O)(=O)c3ccc4c5c(cccc35)C(=O)N4)cc12
The inhibition of the first is lower: 25% for the first, 43% for the second.

Compared with `Cc1oc2ccc(OCC#N)cc2c1C(=O)OC(C)C`, `COc1ccc(-n2cc3c(c(C#N)c2=N)CC(C)(C)CC3=O)cc1` is higher in inhibition: 14% for the first, 18% for the second.

First: CCCCCCc1cc2c3c(c(=O)oc2cc1OCC(=O)O)CCCC3
Second: N#Cc1c2c(c(=O)n3c1[nH]c1ccccc13)CCCC2
The inhibition of the first is lower: 7% for the first, 13% for the second.

First: Nc1ccc(-c2nc3ccc([N+](=O)[O-])cc3[nH]2)cc1
Second: Nc1ccc2nc(-c3ccc(N)c(Cl)c3)[nH]c2c1
The inhibition of the first is lower: 61% for the first, 64% for the second.

Compared with `O=C(OC1CCCCC1)c1ccc2c(c1)C1C=CCC1C(C(=O)O)N2` (centres undefined), `O=C(O)C1Nc2c(C(=O)N3CCOCC3)cccc2C2C=CCC12` (centres undefined) is higher in inhibition: 7% for the first, 45% for the second.

Compared with `CCOC(=O)c1c(N)sc2c1CC(C)(C)NC2(C)C`, `CC1(C)C=C(c2ccc(O)cc2)CC(C)(C)N1` is higher in inhibition: 22% for the first, 43% for the second.

Going from `N#Cc1c(NCCN)nc(NCc2ccccc2)c2c1CCN(Cc1ccccc1)C2` to `Cc1nn(-c2ccccc2)c2sc(C#N)c(N)c12`, the inhibition falls from 42% to 6%.

Going from `COc1nnc(-c2ccc(C(=O)N3C[C@@H]4C[C@H](C3)c3cccc(=O)n3C4)cc2)c2ccccc12` to `CCc1oc2c(C)c(O)ccc2c(=O)c1-c1ccc2ccccc2n1`, the inhibition rises from 34% to 39%.

First: CC1CCC2(C)c3[nH]c4ccccc4c3CCN2C1=O (centres undefined)
Second: CC(=O)c1ccc2c(c1)C1C=CCC1C(c1ccncc1)N2 (centres undefined)
The inhibition of the first is lower: 7% for the first, 11% for the second.

Going from `CN(/N=C/c1cccnc1)c1cnn(-c2ccc(F)c(Cl)c2)c(=O)c1Cl` to `CC(=O)Oc1ccc(C2Nc3c(C(=O)O)ccc([N+](=O)[O-])c3C3C=CCC32)cc1` (centres undefined), the inhibition rises from 20% to 56%.

With `COc1ccc(NS(=O)(=O)c2ccc3c(c2)[C@H]2C=CC[C@H]2[C@@H](c2ccc(C(=O)O)cc2)N3)cc1` the inhibition was 88% (active).
With `O=c1cc(-c2ccc(O)c(-c3c(O)cc(O)c4c(=O)cc(-c5ccc(O)cc5)oc34)c2)oc2cc(O)cc(O)c12` the inhibition was 76% (active).
In the case of `CC(=O)OC1CC2(C)C(=O)CCC2C2CCc3cc(O)ccc3C12` (centres undefined), the inhibition is reported as 95% (active).
